The results in this text go back to PubChem BioAssay (NCI).

The panel holds about 83,000 compounds, 20% with a hit somewhere; the sample as a whole holds those more often.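 Activity criterion: percent growth below 10, measured after cells in 96-well plates were exposed to a single compound concentration for 48 hours.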 Calls of active or inactive are those of the source.

The test has as its system SR leukemia. In words: NCI-60 one-dose screen, 48 h (100 = growth as untreated, 0 = no growth, -100 = all killed). The following applies: 10 µM unless noted. The protocol:
Growth inhibition of the SR human tumor cell line is measured as a screen for anti-cancer activity. Cells are grown in 96 well plates and exposed to the test compound for 48 hours. Compounds are tested at a single concentration, which is 10^-5 M for most compounds. The reported endpoint is percent growth (GI% or GIPRCNT), where numbers from 0 - 100% represent growth inhibition, and numbers from -100% - 0 represent cell death. For example, a value of 40 represents 60% growth inhibition. A value of 0 means no net growth occurred over the course of the experiment. A value of -40 indicates 40% of cells at the beginning of the experiment died by the end of the experiment. A value of -100 means all cells are dead at the end of the experiment.
NCI-60 Human Tumor Cell Lines Screen was performed using the standard one-dose NCI protocol, which is described in more detail at https://dtp.cancer.gov/discovery_development/nci-60/default.htm.
Compounds with GIPRCNT values below 10 were considered active. Activity score was based on GIPRCNT using the following formula: […]
Score is 0 for GIPRCNT values of 100 or above, 50 for GIPRCNT values of 0, and 100 for GIPRCNT values of -100.
`COc1cc(/C=C/C(=O)Nc2ccc3c(c2)/C(=C\c2cccn2C)C(=O)N3)cc(OC)c1OC`: the growth was 16.2% (inactive).
For `O=C(Nc1ccc(Cl)cc1Cl)Nc1ccc(-c2cccnc2)cc1N1CCC(CO)CC1` the value was 6.57% (active).
The result for `O=C1N(C2CCCCC2)C(=O)N1C1CCCCC1` reads 46.6% (inactive).
The result for `CC(c1cc(Cl)ccc1O)c1cc(Cl)ccc1O` reads 53.3% (inactive).
Take `COc1ccc(-c2csc(NC(=O)c3cc(O)c(O)c(O)c3)n2)cc1`: the growth was 14.5% (inactive).
For `S=C(Nc1ccc(C2=NCCN2)cc1)Nc1ccc(C2=NCCN2)cc1`, the growth was 90.4% (inactive).
For `CCOC(=O)c1cc(-c2cccnc2)nc2c(Cl)cc(Cl)cc12` the value was 117% (inactive).
`O=C(Nc1ccc(Cl)cc1)c1cc2c(cc1O)[nH]c1ccccc12`: the growth was 1.22% (active).
For `COc1ccc(-c2cncn2-c2ccc(-c3nc4cc(OC)c(OC)c(OC)c4s3)cc2)cc1N` the value was 43.4% (inactive); for `CSc1ncc2ncn(C3OC(CO)C(O)C3O)c2n1` (stereo not given), 111% (inactive); for `O=C(O)c1ccc(NC(=O)c2cccc(Nc3ccnc(C(F)(F)F)c3)c2)cc1`, 86.1% (inactive).
The result for `CC/C(=C\c1ccc(N(C)C)cc1)c1nc2ccccc2c(=O)[nH]1` reads 77.4% (inactive).
Consider `O=C(/C(=N/O)S(=O)(=O)c1ccccc1)c1cccs1`, for which the growth is 85.9% (inactive).
Regarding `CCOC(Cc1c(N)[nH]c(=S)[nH]c1=O)OCC`, the growth is 90.8% (inactive).
The result for `CCCCCCCCCCCCCCCCN=C(CC(=O)O)C(=O)O` reads 65.6% (inactive); that for `COc1ccc(/C=C2\NC(=S)NC2=O)cc1`, 110% (inactive); that for `Oc1[nH]c2ccccc2c1/C=c1/ccc2c(c1)N=C(c1cc(F)cc(F)c1)N=2`, 19.9% (inactive).
In the case of `Cc1ccc2c(c1)C(=O)/C(=C/c1ncc([N+](=O)[O-])n1C)O2`, the growth was 11% (inactive).
The result for `CN(CC(=O)N(Cc1ccc(C2CCCCC2)cc1)c1ccc(C(=O)O)cc1)S(=O)(=O)c1c(F)c(F)c(F)c(F)c1F` reads -22.1% (active); that for `COc1ccc(C2=NN(C(=O)c3cc(OC)c(OC)c(OC)c3)C(c3ccc(C#N)cc3)C2)cc1OC` (stereo not given), 28.4% (inactive).
For `COc1ccc(-c2cc(C(=O)Nc3nc4cc(C)c(C)cc4s3)nc3cc(-c4ccccc4)nn23)cc1OC` the value was 62.8% (inactive).
For `C=CCCCCCCCCC(=O)[O][Sn]([CH2]CCC)([CH2]CCC)[CH2]CCC` the value was 8.68% (active); for `c1coc([C@@H]2C[C@@H]3Cc4ccc5ccccc5c4N2O3)c1`, 88.8% (inactive).
As to `Cc1cc(Cl)ccc1Nc1nc(C(F)(F)F)ccc1C(=O)NCC(=O)N/N=C/c1c(Cl)cccc1Cl`, the growth was 42.2% (inactive).
For `CCOC(=O)c1ccccc1OC(=O)NNc1ccccc1` the value was 27.6% (inactive); for `COc1cc2c(cc1OCCCCCn1c(-c3ccc(OCc4ccccc4)cc3)nc3cc(N4CCOCC4)ccc31)N=C[C@@H]1CCCN1C2=O`, 137% (inactive).
On to `Cc1cc(C)n(C(=O)c2nn(-c3ccc(Cl)cc3)cc2O)n1`, for which the growth was 3.49% (active).
As for `O=C(COC(=O)[C@H](C[Se][Se]C[C@H](NC(=O)c1ccc(Br)cc1F)C(=O)OCC(=O)c1ccc(F)cc1)NC(=O)c1ccc(Br)cc1F)c1ccc(F)cc1`, the growth was -39.3% (active).
For `COc1ccc2c(c1)C(=O)c1c-2c(=O)n(CCCCCCC(=O)NO)c2ccccc12` the value was 5.2% (active); for `COc1ccc(/C=C2\COc3ccc(O)c(O)c3C2=O)cc1OC`, -1.26% (active); for `Cc1cc(NCCCNc2ccnc3cc(Cl)ccc23)nc(N2CCN(C)CC2)n1`, 0.0449% (active).
On to `ClC1=C(Cl)C(Cl)=C(Cl)C1=C/C=C/c1ccccc1`, for which the growth was -43.2% (active).
The result for `CCCCOc1ccc(C(C)(C)c2ccc(OCCCC)cc2)cc1` reads 92.6% (inactive).
The result for `N=C(N)/N=C(\CCc1nc2ccccc2[nH]1)c1nc2ccccc2[nH]1` reads 83.9% (inactive).
The result for `O=C1Nc2ccc(F)cc2/C1=C/c1nc(-c2ccc(F)cc2)n2ccccc12` reads 52.9% (inactive); that for `CCOC(=O)/C=C(/C)Sc1cc(O)c2ccccc2c1O`, 17.1% (inactive).
In the case of `O=C(/C(=C/c1ccc([N+](=O)[O-])cc1)c1ccccc1)c1ccccc1`, the growth was 0.152% (active).
The result for `CC(C)COCC(CN(Cc1ccccc1)c1ccccc1)N1CCCC1` (stereo not given) reads 51.8% (inactive); that for `COc1ccc(OC)c(/C=C/c2nc(=S)n(-c3ccc(Cl)cc3)[nH]2)c1`, 38.3% (inactive); that for `COc1ccc2c(c1)C(=O)/C(=C/c1ccc([N+](=O)[O-])s1)O2`, 11.4% (inactive).
